High-throughput results (PubChem BioAssay)
TEAD-YAP block: TEAD-YAP interaction inhibition, primary screen, TEAD-YAP interaction inhibitor project, luminescence, HEK-TIYL cells; TEAD-Gal4/YAP UAS-luciferase luminescence; 1.4% of 640,000 active; inhibition, % at 9.12 µM; AID 1259422, 2018; in the data active means inhibition above about 32%;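 further: 0% = median of test compound wells and 100% = reference inhibitor wells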
MITF primary: MITF inhibitors, primary screen, biochemical, AlphaScreen, human. inhibition, % at 2.6 µM. AlphaScreen MITF homodimerization, bead proximity signal. AID 1259374, 2018. 0.91% of 650,000 active. Microphthalmia-associated transcription factor (Homo sapiens), O75030; in the data active means inhibition above about 50%;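 further: 0% = vehicle wells with protein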
FBW7 act: FBW7 E3 ligase activators, primary screen, biochemical, AlphaScreen, human; F-box/WD repeat-containing protein 7 (Homo sapiens), Q969H0; AlphaScreen FBW7–phospho-cyclin E peptide binding, activator screen; 0.13% of 650,000 active; normalized activity (activation), % at 26.1 µM; in the data active means normalized activity above about 1.9%;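 further: purified mutant Fbw7 with reduced substrate affinity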
GPR151 ag: activators of human GPR151, primary screen, cell-based, PathHunter beta-arrestin, luminescence. PathHunter beta-arrestin GPR151 cells. activation, % at 11.2 µM. 1% of 650,000 active. AID 1508602, 2020; in the data active means activation above about 4.9%;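 further: 0% = median of compound wells and 100% = cells with positive control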
Target sequence (Q8TDV0 whole entry, looked up): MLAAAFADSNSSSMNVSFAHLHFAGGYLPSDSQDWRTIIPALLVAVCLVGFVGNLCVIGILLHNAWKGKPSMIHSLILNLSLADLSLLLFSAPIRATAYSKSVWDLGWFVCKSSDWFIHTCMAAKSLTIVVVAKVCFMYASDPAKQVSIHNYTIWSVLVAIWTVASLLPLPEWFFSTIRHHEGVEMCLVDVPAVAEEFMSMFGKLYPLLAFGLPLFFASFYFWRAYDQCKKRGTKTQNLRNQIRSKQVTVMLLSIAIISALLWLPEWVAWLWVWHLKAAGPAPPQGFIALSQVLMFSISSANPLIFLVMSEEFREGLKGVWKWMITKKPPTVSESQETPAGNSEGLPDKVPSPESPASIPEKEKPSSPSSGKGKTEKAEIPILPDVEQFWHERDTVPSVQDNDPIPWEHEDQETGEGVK
MITF confirm: MITF inhibitors, retest of hits, confirmation, biochemical, AlphaScreen, triplicate. shares compounds with MITF primary. AlphaScreen MITF homodimerization, biotin/His-MITF beads. inhibition, % at 2.6 µM. 16% of 4,700 active. AID 1259372, 2018;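 active means inhibition above a cutoff derived from the DMSO control wells, cut at about 28% in these data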;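 further: 0% = MITF dimer wells with DMSO only; inhibitors lower the bead chemiluminescence by keeping MITF from dimerizing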
AS interf DR: AlphaScreen optical interference compounds, dose response, counter-screen, biochemical, HTS. AID 1259373, 2018. IC50, µM. AlphaScreen optical interference counterscreen, cell-free. 6% of 480 active. shares compounds with MITF primary; call rule not given here
AlphaScreen intf2: AlphaScreen optical interference compounds, counter-screen for MITF inhibitor project, biochemical, triplicate; inhibition, % at 2.6 µM; shares compounds with MITF primary; 7.6% of 4,700 active; LysRS AlphaScreen counterscreen, signal interference;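 active means inhibition above a cutoff derived from the DMSO control wells, cut at about 30% in these data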
* hit, by the source's call; nt = no result shown; ! = not active in a repeat. An excerpt weighted towards active compounds, which were near 3.5% of everything screened.

SMILES	TEAD-YAP block	MITF primary	FBW7 act	GPR151 ag	MITF confirm	AlphaScreen intf2	others
CCCC(=O)Nc1ccc2c(c1)C(=O)N(C1CCCCC1)C2=O	11	58*	0	-1	-5	-8
CCn1c(CN2CCN(c3ccc(F)cc3)CC2)nc2c1c(=O)n(C)c(=O)n2C	27	-7	0	3	nt	nt
COC(=O)c1cc(CNCC(c2ccco2)N2CCCCC2)oc1C (centres undefined)	-4	76*	0	0	11	16
COc1cc(CN2CCc3nnc(C(C)NC(=O)c4ccccc4C)n3CC2)ccc1O (centres undefined)	1	-14	0	-1	nt	nt
O=c1c2ccccc2nc(-c2ccccc2Cl)n1Cc1ccc(C(F)(F)F)cc1	-8	-11	0	-1	nt	nt
COc1cccc(OC)c1C(=O)N1CCN(Cc2ccc3ccccc3c2)CC1	0	41	0	4	nt	nt
CCOc1ccc(C2Nn3c(C)nnc3SC2C(=O)Nc2cccc(C)c2C)cc1 (centres undefined)	15	14	0	2	nt	nt
COCCNCCOCCOc1c(C)cccc1C(C)(C)C	-8	61*	0	-2	16	18
O=C(c1ccccc1F)N1CCN(Cc2cccnc2)CC1	9	63*	0	1	-16	-6
Cc1nc(C(C)NC(=O)COc2ccc(N3CCCC3)nn2)cs1 (centres undefined)	-2	10	0	1	nt	nt
CCOc1ccccc1C(=O)Nc1c2c(nn1C(C)(C)C)CS(=O)(=O)C2	2	9	0	0	nt	nt
O=C(NCc1cn(-c2ccncc2)nn1)c1cccs1	-7	15	0	-2	nt	nt
CC1=C(C(=O)Nc2ccccc2C)C(c2ccco2)C(C#N)=C(SCC(=O)Nc2ccc(C)cc2)N1 (centres undefined)	-15	-10	0	2	nt	nt
COc1ccc(CNC(=O)C(=O)Nc2cccc(C(F)(F)F)c2)cc1	2	25	2	-1	nt	nt
COc1ccc(OC)c(CNc2cccc(C)c2)c1	5	64*	0	2	15	22
CCNc1oc(COc2ccccc2F)nc1C#N	-32	5	0	3	nt	nt
Clc1cc(Br)ccc1OCCn1ccnc1	-14	54*	0	-1	0	5
N#C/C(=C\c1ccc(-c2ccccc2C(=O)O)o1)C(=O)NCc1ccco1	-3	76*	-1	-1	64*	-5	AS interf DR=>6.5
CC(C)C(=O)NCCc1nc2ccccc2n1Cc1ccccc1	-4	8	0	0	nt	nt
O=C(CNCC1CCCCC1)Nc1ccccc1N1CCOCC1	-8	66*	0	0	8	17
CN(C)c1ccc(O)c2c1C[C@H]1C[C@H]3[C@H](N(C)C)C(=O)C(C(N)=O)=C(O)[C@@]3(O)C(=O)C1=C2O	0	73*!	0	1	64*	-15	AS interf DR=>6.5
Cc1ccc(OCCOCCN2CCOCC2)c(Br)c1	-16	75*	0	0	7	3
CCOC(=O)C1=C(C)N=c2s/c(=C/c3ccc(Cl)cc3Cl)c(=O)n2C1c1ccc(C)cc1 (centres undefined)	4	63*	0	1	-11	-11
CCOc1cc(CN2CCN(Cc3ccccc3C)CC2)ccc1OC	2	52*	0	1	2	15
C=CCc1cc(Cl)ccc1OCCCCn1ccnc1	1	68*	0	-1	5	13
SMILES	TEAD-YAP block	MITF primary	FBW7 act	GPR151 ag	MITF confirm	AlphaScreen intf2	others
CC1=C(C(=O)Nc2c(F)cccc2F)C(c2ccc(N(C)C)cc2)C2=C(CC(C)(C)CC2=O)N1 (centres undefined)	11	2	0	2	nt	nt
Cc1ccc(N2C(=O)NC(=O)/C(=C\c3ccco3)C2=O)cc1C	4	5	0	1	nt	nt
COc1ccccc1CN1CCN(Cc2cccc(OC)c2OC)CC1	-2	86*	0	1	5	17
COc1ccc(CN2CCN(Cc3cccc4ccccc34)CC2)cc1Br	-8	72*	0	-1	0	-2
COc1cccc(NC(=O)Cn2c3c(c4ccccc42)CCC3)c1OC	19	11	0	0	nt	nt
NC(C(=O)N1CCC(Nc2cccc3c(=O)[nH]cnc23)CC1)c1ccc(Cl)cc1 (centres undefined)	5	4	0	0	nt	nt
